Bioassay records as filed in PubChem BioAssay.
Hits are enriched below; roughly 2.8% of the tested compounds scored in any of these assays.
CF NFkB block: cystic fibrosis NF-kB activation inhibition; KKLEB NF-kB-GFP reporter, PAF-induced, GFP fluorescence overnight; inhibition, % at 5 µM; 0.86% of 360,000 active; AID 588850;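 active = at least 50% inhibition at 5 µM, scaled per plate between neutral and stimulator controls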;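 also: PAF is a Pseudomonas aeruginosa culture filtrate used as stimulus; plate controls were PAF-stimulated DMSO wells for no effect and unstimulated DMSO wells for full effect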
KKLEB tox: counter-screen for CF NF-kB inhibitors: cytotoxicity | KKLEB CF airway cells viability, ATPlite luminescence, overnight; hits give low values; cells stimulated with P. aeruginosa culture filtrate | activity change (cytotoxicity), % at 5 µM | 0.36% of 360,000 active;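 active = corrected activity change at or below -50% at 5 µM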
HIF-2a inh: blocks HIF-2a reporter activity; 786-0 RCC cells HIF-2a reporter, luciferase luminescence, overnight; inhibition, % at 18.8 µM; 0.72% of 360,000 active;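 active = inhibition of the luminescence signal of 40% or more relative to plate controls, in a single-dose primary screen at 18.75 µM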
MITF TRPM1 inh: reduces MITF-dependent TRPM1 promoter luciferase signal; inhibition, % at 12.5 µM; SK-MEL-5 TRPM1 promoter luciferase, 24 h; 0.83% of 330,000 active;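 active = mean inhibition across replicates of 60% or more, whatever share of single replicates reaches that level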
Beta2AR agonist: agonists of human beta-2 adrenergic receptor inducing internalization. P07550. Am2.2-beta2AR cells, FAP receptor internalization, flow cytometry. response, % (no concentration beside the values). 0.43% of 340,000 active. AID 504454;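 active = response above a set limit, near 3 SD of response in nonfluorescent compounds, cut at about 42% in these data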
Target sequence (P07550 whole entry, looked up): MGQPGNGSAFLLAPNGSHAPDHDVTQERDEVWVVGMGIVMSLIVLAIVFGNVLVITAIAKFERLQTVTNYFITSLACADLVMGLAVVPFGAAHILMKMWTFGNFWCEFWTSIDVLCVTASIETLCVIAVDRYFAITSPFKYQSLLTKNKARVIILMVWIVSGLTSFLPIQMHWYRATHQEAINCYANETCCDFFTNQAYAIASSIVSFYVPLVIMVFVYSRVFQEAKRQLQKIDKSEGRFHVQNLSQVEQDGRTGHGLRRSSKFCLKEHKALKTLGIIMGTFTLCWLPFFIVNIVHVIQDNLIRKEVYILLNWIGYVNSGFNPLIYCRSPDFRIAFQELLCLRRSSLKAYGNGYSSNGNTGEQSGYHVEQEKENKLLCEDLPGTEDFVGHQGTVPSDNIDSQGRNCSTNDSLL
Peg3 prom inh-1: reduces Peg3 promoter-driven luciferase expression in HeLa | 1.7% of 360,000 active | inhibition, % at 20 µM | AID 588405 | HeLa PEG-Prom luciferase reporter, luminescence, overnight;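 active = inhibition of at least 50% at 20 µM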
Peg3 prom inh-2: confirmation of Peg3 promoter inhibitors; shares compounds with Peg3 prom inh-1; HeLa PEG-Prom luciferase reporter, luminescence, overnight; inhibition, % at 20 µM; 84% of 1,300 active;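 active = at 20 µM dose, 40% or more inhibition averaged across four replicates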
CF NFkB conf: CF NF-kB inhibition confirmation, single concentration; shares compounds with CF NFkB block; KKLEB CF airway cells, PAF-induced NF-kB-GFP fluorescence, overnight; inhibition, % at 5 µM; 64% of 1,300 active; AID 602472; in the data active = inhibition above about 40%;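 also: stimulus PAF is a Pseudomonas aeruginosa filtrate and not platelet activating factor; plate controls were DMSO wells with stimulus for no effect and unstimulated DMSO wells for full effect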
Mdm2 MdmX conf: Mdm2/MdmX (human) interaction inhibition, confirmed; shares compounds with HIF-2a inh; SaOS-2 split-luciferase Mdm2/MdmX complementation, luminescence; inhibition, % at 8 µM; 99% of 740 active;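 active = mean inhibition of the luminescence signal across two replicates at or above 26 percent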
HIF-2a inh conf: confirmation of HIF-2a inhibitors; shares compounds with HIF-2a inh; 786-0 RCC cells, HIF-2a luciferase reporter luminescence, overnight; inhibition, % at 18.8 µM; 56% of 1,800 active; AID 651580;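 active = mean inhibition across four replicates of at least 40 percent at the single tested concentration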
HIF-1a cs: HIF-1a inhibition counter-screen for HIF-2a hits. shares compounds with HIF-2a inh. MiaPaCa-2 HIF-1a luciferase reporter, desferoxamine, overnight. inhibition, % at 18.8 µM. 72% of 1,800 active. AID 651589;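 active = mean inhibition of the reporter signal across four replicates at the single tested dose of 50% or more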
* = called active by the depositor; · = no result given.

SMILES | CF NFkB block | KKLEB tox | HIF-2a inh | MITF TRPM1 inh | Beta2AR agonist | Peg3 prom inh-1 | Peg3 prom inh-2 | HIF-2a inh conf | HIF-1a cs | others
COC(=O)c1cn(NC(=O)c2cc([N+](=O)[O-])ccc2F)c(=O)c2ccccc12 | 43 | -26 | 4 | -6 | 3 | 58* | 66* | · | · | Mdm2 MdmX conf=95*
COc1cc(/C=C/C(=O)N2CCCN(C(=O)/C=C/c3cc(OC)c(OC)c(OC)c3)CC2)cc(OC)c1OC | -29 | 7 | 5 | 10 | 1 | 4 | · | · | ·
COc1ccc(NC(=O)C2Cc3c(-c4cccc(F)c4)ccnc3O2)cn1 (stereo not drawn) | -4 | -9 | 7 | · | · | 18 | · | · | ·
Cc1nc(Sc2nnnn2C)c2c3c(sc2n1)CCC3 | 52* | -3 | 55* | 87* | 21 | 55* | 29 | 28 | -9 | CF NFkB conf=33
COc1ccc(CNCCC(c2ccccc2)c2ccc(OC(C)C)cc2)cc1OC (stereo not drawn) | -13 | 21 | 20 | 74* | 35 | 101* | 97* | · | ·
Cc1cccc(-n2cc(-c3ccccc3)c3c(N4CCOCC4)ncnc32)c1 | 94* | -92* | 27 | 8 | 19 | 69* | 82* | · | ·
Cc1cc(C)c2nc(NNC(=O)c3ccc(S(=O)(=O)N4CCCC(C)C4)cc3)sc2c1 (stereo not drawn) | 11 | 3 | -7 | 46 | 12 | 66* | 75* | · | · | Mdm2 MdmX conf=86*
CN1CCN(C(=O)c2cc3c(c(-c4cccc(C#CC(C)(C)O)c4)n2)[C@@H](CCO)N(S(=O)C(C)(C)C)C3)CC1 (stereo partly drawn) | 20 | -5 | 5 | · | · | 13 | · | · | ·
O=C(NC1CCCCC1)Sc1ccc(Cl)cc1 | 14 | 1 | 16 | 27 | 19 | 66* | 66* | · | ·
CC(Sc1nc(-c2ccccc2)cc(C(F)(F)F)n1)C(=O)O (stereo not drawn) | 8 | -2 | 12 | 9 | 6 | 8 | · | · | ·
C/C(=N\NC(=O)c1nnn(-c2nonc2N)c1-c1ccccc1)c1ccccc1O | 19 | -1 | 7 | 59 | -4 | 73* | 67* | · | · | Mdm2 MdmX conf=84*
[O-]/C(=C(\C(=S)Nc1cccc2ccccc12)[n+]1cccc(CO)c1)c1ccc(Cl)s1 | -2 | 0 | 3 | 18 | 14 | 16 | · | · | ·
Cc1nn(-c2ccccc2Cl)c(Cl)c1/C=N/Nc1nc2ccccc2s1 | -9 | 1 | 74* | 98* | 12 | 72* | 75* | 84* | 92* | Mdm2 MdmX conf=98*
COCCn1c(C)cc(C(=O)CSc2nnc(C)s2)c1C | 4 | -8 | 70* | 67* | -1 | 95* | 74* | 84* | 37
O=C(CN1C(=O)c2ccccc2S1(=O)=O)c1ccc2c(c1)OCCO2 | 6 | -4 | 90* | 88* | 4 | 108* | 96* | 98* | 104* | Mdm2 MdmX conf=100*
C=C(C)COc1ccc(-c2[nH]ncc2-c2ccc(Br)cc2)c(O)c1 | -4 | -6 | 12 | 25 | 2 | 36 | · | · | ·
CC1CCCCN1S(=O)(=O)c1ccc(C(=O)N(CCCN(C)C)c2nc3ccc(Br)cc3s2)cc1 (stereo not drawn) | 8 | -27 | -27 | 95* | 25 | 81* | 93* | · | ·
COc1ccc2[nH]cc(C(=O)CCl)c2c1 | 82* | -40 | 33 | 91* | 38 | 107* | 97* | · | · | CF NFkB conf=113*;Mdm2 MdmX conf=102*
COc1cccc2nc3c(C(=O)NCCN(C)C)cccc3cc12 | -117 | 0 | 43* | 77* | -10 | 99* | 97* | 31 | 105*
COc1ccc(C(NC(C)=O)c2cc(Cl)c3cccnc3c2O)cc1 (stereo not drawn) | -4 | -1 | 10 | 23 | -13 | 64* | 64* | · | ·
COC(=O)C[C@@H]1CC[C@@H](NC(=O)C2CCC2)[C@@H](CO)O1 | · | · | 1 | · | · | · | · | · | ·
O=c1cnnc(N/N=C/c2ccccn2)[nH]1 | 11 | -2 | 14 | 80* | -9 | 62* | 73* | · | · | Mdm2 MdmX conf=87*
Cc1cccc(/C=N/Nc2ccc3ccccc3n2)c1 | -21 | -48 | 52* | 76* | -1 | 67* | 70* | 88* | 90*
C[C@H](O)[C@@H]1C(=O)N2CCc3c([nH]c4ccccc34)[C@@H]2C[C@@H]1N(C)Cc1ccc(Cl)cc1 | 5 | -11 | -14 | · | · | 10 | · | · | ·
O=C1CCCCC1Sc1nnc(-c2ccc3c(c2)OCO3)o1 (stereo not drawn) | -4 | -5 | 69* | 45 | -1 | 85* | 74* | 86* | 92*
SMILES | CF NFkB block | KKLEB tox | HIF-2a inh | MITF TRPM1 inh | Beta2AR agonist | Peg3 prom inh-1 | Peg3 prom inh-2 | HIF-2a inh conf | HIF-1a cs | others
O=C1/C(=C/c2ccc(O)c([N+](=O)[O-])c2)SC(=S)N1Cc1ccccc1 | 38 | -24 | -36 | 5 | 8 | 18 | · | · | ·
COc1cc(/C=C/C(=O)N2CCC=CC2=O)cc(OC)c1OC | 81* | 16 | 94* | 92* | 22 | 104* | 94* | 83* | 103* | CF NFkB conf=33
COc1ccc(N/N=C(\C#N)C(N)=O)cc1 | 0 | -6 | -42 | 5 | -1 | -27 | · | · | ·
O=c1c(Cl)c(N2CCCCC2)cnn1-c1nc2ccccc2[nH]1 | 4 | -56* | 70* | 64* | -19 | 88* | 67* | 79* | 86*
CCN(CC)CC(O)Cn1c2ccccc2c2ccccc21 (stereo not drawn) | 6 | 3 | 0 | -15 | 13 | -23 | · | · | ·
COc1ccc(C(c2nnnn2-c2ccc3c(c2)OCCO3)N2CCN(C/C=C/c3ccccc3)CC2)cc1 (stereo not drawn) | -7 | 8 | -26 | · | · | 21 | · | · | ·
COc1ccccc1N(C(=O)CCl)c1cn(C(C)=O)c2ccccc12 | 89* | -102* | 48* | 63* | 29 | 67* | 72* | 44* | 49 | Mdm2 MdmX conf=103*
CN(C)CCCn1c(=S)[nH]c2ccccc2c1=O | -9 | 12 | 17 | -5 | -16 | -3 | · | · | ·
Cc1ccc(-c2csc(NC(=O)CSc3nc4ccccc4[nH]3)n2)cc1 | -7 | -13 | -154 | -7 | -2 | -46 | · | · | ·
O=C(N/N=C/c1cccs1)C(=O)Nc1cccc(Cl)c1 | -14 | 4 | -105 | -9 | -1 | -71 | · | · | ·
